Test results as given in the supplement of paper PMC6555819.

How the values were obtained:
Assay in all cases: PBM binding z-score (relative to random genomic background probes); higher = stronger binding; sequences stand for … in GC…GCGATTGACAGCGTAGAATGAAGG
[1] = tested on: FXR:RXRa (NR concentration 270 nM, RXRa partner concentration 90 nM)
Summary of the method: (§1)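 Random background probes are the reference for binding z-scores. These scores derive from regression-normalized fluorescence on custom Agilent 4×180K protein-binding microarrays incubated 1 h with ligand-free nuclear receptor dimers. Binding was detected with antibodies against each partner (one per run).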

[2] = tested on: LXRa:RXRa (NR concentration 270 nM, RXRa partner concentration 90 nM)
Summary of the method: as §1

[3] = tested on: LXRa homodimer (NR concentration 270 nM)
Summary of the method: as §1

[4] = tested on: LXRb:RXRa (NR concentration 270 nM, RXRa partner concentration 90 nM)
Summary of the method: as §1

[5] = tested on: LXRb homodimer (NR concentration 270 nM)
Summary of the method: as §1

[6] = tested on: PPARa:RXRa (NR concentration 270 nM, RXRa partner concentration 90 nM)
Summary of the method: as §1

[7] = tested on: PPARg:RXRa (NR concentration 180 nM, RXRa partner concentration 90 nM)
Summary of the method: as §1

[8] = tested on: PPARg:RXRa 270nM:90nM, anti-RXR (NR concentration 270 nM, RXRa partner concentration 90 nM)
Summary of the method: as §1

[9] = tested on: PPARg:RXRa 30nM:10nM, anti-RXR (NR concentration 30 nM, RXRa partner concentration 10 nM)
Summary of the method: as §1

[10] = tested on: PPARg:RXRa 90nM:30nM, anti-RXR (NR concentration 90 nM, RXRa partner concentration 30 nM)
Summary of the method: as §1

Sequence	PBM binding z-score [1]	PBM binding z-score [2]	PBM binding z-score [3]	PBM binding z-score [4]	PBM binding z-score [5]	PBM binding z-score [6]	PBM binding z-score [7]	PBM binding z-score [8]	PBM binding z-score [9]	PBM binding z-score [10]
CCGACTGGAGCAAAGGTTACCATACTCAGTACGA	0.849	1.39	0.0439	1.71	-0.613	4.5	8.49	8.31	8.2	8.54
CCTAGCAGGACAATCTGGGTCACTCAAGGCTTGA	1.05	0.686	-0.28	0.742	-0.672	3.31	2.44	2.26	0.245	1.56
AGAAGGAGGTTACCAAAGATCAGGGAAACGCTTG	0.978	5.85	0.0257	2.9	0.368	2.79	1.84	2.1	0.736	1.37
AGAAGGAGGTTAAGATCAGGGAAACAGAATACAT	1.65	1.79	0.422	2.19	1.11	2.82	1.84	1.67	0.855	1.19
CCTCCTGGGCCATTCAGAGGTCATTGATCATATG	2.62	4.24	6.14	3.46	-0.028	3.23	0.59	1.78	0.334	0.958
CCTACTGGGCCACAAAGGTCATTGATGCCGATAA	4.47	5.11	4.74	4.39	0.772	5.25	6.17	5.75	3.17	5.54
AGAACGAGGGCAATGAGTTGAAAGCACGGGTGGC	0.345	0.43	-0.528	-0.0192	-0.804	1.57	1.36	1.21	-0.135	0.569
ATCGAAAGGTCGACGAGGTAAGTATACACCGTTT	4.59	3.11	-0.055	2.62	0.428	4.09	2.6	3	1	2.11
CTCGAAAGGTCCGTTGAGGTGAGTATACGGATAA	0.973	-0.377	-0.421	-0.34	-0.666	0.249	-0.102	0.101	-0.184	-0.198
TCTATTAGTTGATTAGGTCAACCGAAACAGCGGA	1.7	2	1.49	2.02	1.35	2.94	1.16	3.19	3.91	3.59
CTTCCAAGGTCAGAGAGGTCAGTGAATGCCGAGT	5.96	5.16	3.44	4.49	0.991	4.78	3.44	4.24	1.24	2.89
CGAACGAGGGCATGAGTCGATAGCAAATGCCGAT	0.37	0.268	-0.569	-0.0412	-0.951	1.48	1.74	2.28	0.37	1.93
CCTACTGGGCCAAAAAGGTCATCGATGCCGATAA	3.69	4.2	2.69	4.33	0.178	4.93	4.32	4.61	2.07	4.04
AGAACGAGGGCAATGAGTTGATAGAACGGGTGGC	0.324	0.221	-0.321	-0.103	-0.564	0.984	1.53	0.857	0.188	0.62
ATCTCTAGGTAAAGATAGTTCAGTGAATGCAAAT	0.206	4.16	0.484	0.65	0.725	0.625	0.646	0.562	1.03	0.949
ACAGACAGGTGTGTGAAGGTAACTCAGCTGGACG	0.0191	-0.00303	-0.46	-0.618	-0.921	-0.347	0.522	-0.0357	-0.212	-0.375
GCTCGTAGGACAAGGTCAGAGCTTTGTCCGTAGA	1.45	1.74	-0.722	1.25	-0.639	2.44	0.258	1.16	-0.473	0.455
CCTCGGAGGACAGAAAGTCAGAGCTGTCCGCTTT	-0.421	-0.464	-0.45	-1.05	-0.903	-0.745	-0.796	-0.982	-1.28	-1.14
TTACCAAGGTGAAAGGTCGTTAATGCACGCCTTG	3.24	2.77	0.376	2.71	-0.461	5.24	8.59	7.35	6.74	7.85
CGTCCAAGGTCAGCAGGTCAGTGACAGCGACGTG	5.75	3.99	0.47	2.99	-0.142	4.63	3.93	4.53	1.26	2.97
ACAGATAGGTGAGTGAAGGTAACTCAGCTGGACG	0.482	0.0886	-0.209	-0.39	-0.76	0.462	0.821	0.426	-0.17	0.325
CCTACTGGGCCACGAGAGGTCATTGATTCAGTGA	3.4	4.47	4.55	3.57	0.302	4.09	4.45	4.16	1.68	3.1
CCTCGGAGGACAACAGGAGGTCTGAGCTGCCAGA	-0.506	-0.574	-0.845	-1.09	-1	-0.764	-0.138	-0.868	-1.36	-1.17
TTACCTAGGTGAGCTGAGGTCGTTGATCCAACTC	0.355	0.722	-0.414	0.389	-0.985	1.68	0.522	1.09	0.135	0.445
